Most compounds without a hit are left out; they make up all but 3% or so of the library.
CHT PAM = allosterically activates the human high affinity choline transporter | B-score at 10 µM | CHT-expressing cells, membrane potential dye, choline EC20; active compounds read high; LV-AA mutant CHT in HEK293 cells | AID 488977 | Q9GZV3 | 0.49% of 310,000 active;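 active = initial fluorescence not abnormally high and integrated response B-score, plate-corrected, over 3 SD above library mean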
Target sequence (Q9GZV3 whole entry, looked up): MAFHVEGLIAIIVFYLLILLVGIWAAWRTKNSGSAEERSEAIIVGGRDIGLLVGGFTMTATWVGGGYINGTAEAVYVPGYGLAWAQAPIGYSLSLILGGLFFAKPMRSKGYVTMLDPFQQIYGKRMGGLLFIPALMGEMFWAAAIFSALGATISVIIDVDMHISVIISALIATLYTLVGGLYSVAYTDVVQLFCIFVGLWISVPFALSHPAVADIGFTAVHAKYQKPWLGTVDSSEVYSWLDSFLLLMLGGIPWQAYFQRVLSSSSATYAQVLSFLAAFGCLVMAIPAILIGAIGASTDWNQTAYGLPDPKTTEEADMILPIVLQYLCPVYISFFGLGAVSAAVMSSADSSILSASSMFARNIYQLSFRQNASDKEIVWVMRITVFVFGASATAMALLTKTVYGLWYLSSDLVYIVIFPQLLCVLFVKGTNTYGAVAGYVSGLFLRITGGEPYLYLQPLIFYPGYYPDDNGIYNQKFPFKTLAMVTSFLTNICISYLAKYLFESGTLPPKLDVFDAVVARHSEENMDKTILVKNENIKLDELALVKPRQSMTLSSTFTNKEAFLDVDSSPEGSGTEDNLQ
CHT inh = human CHT choline transport inhibition | Q9GZV3 | CHT-expressing cells, membrane potential dye, choline response; active compounds read low | B-score at 10 µM | 0.86% of 310,000 active | AID 488975;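 active = B-score over 3 SD under the library average, and starting fluorescence ratio not unusually high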;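 also: choline stimulus applied at its EC90 after an EC20 pre-addition; B-score computed on integrated fluorescence ratio after choline addition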
NALP3 yeast inh = inhibitors of NALP3 inflammasome in yeast; inhibition, % at 10 µM; AID 2825; Yeast reconstituted NLRP3/ASC/caspase-1, beta-gal luminescence, 24 h; 0.39% of 330,000 active;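 active = inhibition of 50% or more; inactive = inhibition below 50%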;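 also: plate controls were induced DMSO wells for no effect and uninduced yeast grown without galactose for full effect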
SUMO Mot1 rescue = inhibitors of SUMOylation pathway: yeast Mot1-301 growth rescue. S. cerevisiae Mot1-301 growth rescue, ATP luminescence, 38.5C; percent above DMSO median, 100 means doubled. growth rescue, % at 18.8 µM. 1% of 320,000 active;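 active = every valid replicate shows activation above 250% relative to neutral control wells; inactive = the rest, any valid replicate at or below 250%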;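 also: OY570 slx delta 5 strain wells were the positive control but not used for scaling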
NALP1 inh = blocks the NALP1 inflammasome reconstituted in yeast. AID 2071. S. cerevisiae NALP1/ASC/caspase-1 growth, X-gal OD620, 72 h. inhibition, % at 10 µM. 0.61% of 280,000 active; in the data active = inhibition mostly above about 24%, no sharp cut-off; inactive = mostly below about 32%
Bfl-1 A1 inh = inhibitors of the anti-apoptotic protein A1, read as caspase activation. MEF A1-2A-BIM cells, Caspase-Glo 3/7 luminescence, 3 h; percent of clofoctol response, vehicle zero. caspase activation, % (concentration not given with the values). 0.066% of 330,000 active. AID 2462;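 active = over half of replicate activation scores above 10%, or exactly half above 10 with the replicate mean above 10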
* marks the source's active call; other numbers are inactive results; i = inactive; . = no result shown; + = active, no number.

SMILES | CHT PAM | CHT inh | NALP3 yeast inh | SUMO Mot1 rescue | NALP1 inh | Bfl-1 A1 inh
COc1ccc(N2CCN(C3CCCN(C(=O)CN4CCOC4=O)C3)CC2)cc1 (centres undefined) | i | i | 14 | 42 | 9 | 1
NS(=O)(=O)c1ccc(N/N=C/c2ccc(C(=O)O)cc2)c([N+](=O)[O-])c1 | i | i | 16 | -7 | 17 | -1
CCN(CC)C1CC(=O)N(c2cccc(C)c2)C1=O (centres undefined) | i | i | 22 | 285* | 90* | 0
Clc1ccc(-c2cnc(Oc3ccccc3)nc2)cc1 | i | i | -9 | -12 | 39* | 0
Cc1cc(C)cc(OCC(=O)NNC(=O)c2cc(C)[nH]n2)c1 | i | i | 13 | -10 | -6 | 0
CCOc1ccc(NC(=O)C2CCN(S(=O)(=O)c3cccs3)CC2)cc1 | i | i | 6 | -10 | 39* | 1
Cc1c(Cl)c(C(=O)Nc2nc3ccccc3n2CCN2CCCCC2)nn1C | 9.7* | i | 4 | -11 | 20 | 0
C[C@@H]1CC=C[C@H]2[C@H]1C(=O)N(Cc1ccccc1)[C@H]2c1ccc2ccccc2c1 | i | i | 23 | 26 | 5 | -1
COc1ccc(CCN(C)C2CC(=O)N(c3ccccc3)C2=O)cc1OC (centres undefined) | i | i | 4 | -12 | 56* | 1
Cc1ccccc1C(=O)N1CCC(C(=O)N(CC(C)C)c2c(N)n(Cc3ccccc3)c(=O)[nH]c2=O)CC1 | i | i | 15 | 336* | . | 0
Nc1ncc(CCN2CCOCC2)c(-c2ccc(F)cc2)n1 | i | i | 3 | 1 | 2 | 0
O=S(=O)(c1cccc(C(F)(F)F)c1)N1CCC(c2cc(-c3cccc4ccccc34)n[nH]2)CC1 | i | i | 4 | -13 | 37* | 1
O=P(O)(CCc1ccccn1)CN1CCOCC1 | i | i | 5 | -18 | 39* | 0
CC(Sc1nc(N)cc(=O)[nH]1)C(=O)NC1CCCCC1 (centres undefined) | i | i | 3 | + | 2 | 1
COc1ccc(N2CCc3c(C)nc4c(OC)cc(OC)cc4c32)cc1 | i | i | 7 | 171 | -4 | -1
CC(C)(C)C1=NN=C2c3ccccc3C(=O)C21 (centres undefined) | i | i | 19 | 675* | 23 | 0
Nc1cc(Cl)ccc1C(=O)OCC(=O)NCC1CCCO1 (centres undefined) | . | . | 20 | -5 | . | -1
CC(=O)Nc1ccc(C(=O)CN2C(=O)CSC2=O)cc1 | i | i | 20 | 3 | -5 | 1
Cc1ccc(Nc2c(-c3ccc(N(C)C)cc3)nc3ncccn23)cc1 | i | i | 21 | 328* | -4 | 0
Cc1c(OC(C)C(=O)NCc2ccncc2)ccc2c3c(c(=O)oc12)CCCC3 (centres undefined) | i | -5* | 14 | -8 | 25 | 2
Cc1ccc(/C=C/C(=O)Nc2ccc(S(=O)(=O)Nc3onc(C)c3C)cc2)cc1 | i | i | 25 | -6 | -13 | 0
CCCCn1c(N)c(N(CCOC)C(=O)c2ccc(-c3ccc(C(C)=O)cc3)o2)c(=O)[nH]c1=O | i | i | -1 | -14 | . | 2
Cc1c(-c2ccc(F)cc2)[n+](=O)c(-c2ccc(F)cc2)c(C)n1[O-] | i | i | 20 | . | 42* | 0
Nc1c(-c2ccc(Cl)cc2)cnn1-c1cccc(C(F)(F)F)c1 | i | i | 35 | -4 | 11 | 1
O=C(CSc1nnc(-c2c[nH]c3ccccc23)o1)NCC1CCCO1 (centres undefined) | . | . | 2 | 285* | . | 0
Cc1ccccc1C(=O)N1CCN(S(=O)(=O)c2ccccc2)CC1 | i | i | 2 | 3 | 6 | 1
Cc1cc(C)cc(NS(=O)(=O)c2csc(C(N)=O)c2)c1 | i | i | 11 | -10 | 23 | 2

Screens from PubChem BioAssay.
